From the supplement of paper PMC10849652
The full data set covers some 7,900 targets. This sample favours those with a hit. About 0.6% of all pairs of compound and target were hits.

Tests used:
Test in all cases: log2 fold change, soluble protein after heating vs DMSO (PISA); higher = thermal stabilisation; K562 cells, 10 uM, 30 min; active = over 0.2 and 3.5 SD of the protein, either way, in both replicates (recomputed)
[1] = compound: C1COCCN1CCN2C3=CC=CC=C3N=C2NC(=O)C4=CC(=CC=C4)[N+](=O)[O-] [IRAK-1-4 Inhibitor I]
Outline: (§1)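 K562 cells (2×10^6 cells/mL) were treated with 10 μM compound for 30 min, and aliquots were heated for 3 min over 48°C-58°C. Pooled aliquots were extracted in PBS with 0.5% NP-40 at 4°C, and the supernatant after 21,000xg for 90 min was measured by TMTpro 16plex LC-MS/MS with channel sums equalised. Reported thermal stability, relative to control samples and from duplicates, is a log2 fold change.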

[2] = compound: C=CC(=O)N1CCC[C@@H](n2nc(-c3ccc(Oc4ccccc4)cc3)c3c(N)ncnc32)C1 [ibrutinib]
Outline: as §1

[3] = compound: CC(=O)c1cnc2ccc(-c3cc(Cl)c(O)c(Cl)c3)nc2c1N[C@H]1CC[C@H](CN(C)C)CC1
Outline: as §1

[4] = compound: CC(C)(C)Cn1c(N)nc2ccc(-c3[nH]c(C(C)(C)C)nc3-c3ccc(F)cc3)nc21 [ralimetinib]
Outline: as §1

[5] = compound: CC(C)(O)CC(=O)NCCn1ccc2ncnc(Nc3ccc(Oc4cccc(C(F)(F)F)c4)c(Cl)c3)c21
Outline: as §1

[6] = compound: CC(C)C1=C2N=C(C=C(N2N=C1)NCC3=CC=CC=C3)NCCCCCCN
Outline: as §1

[7] = compound: CC(C)C[C@@H](C=O)NC(=O)[C@H](CC(C)C)NC(=O)[C@H](CC(C)C)NC(=O)OCc1ccccc1
Outline: as §1

[8] = compound: CC(C)N(C[C@H]1O[C@@H](n2cnc3c(N)ncnc32)[C@H](O)[C@@H]1O)[C@H]1C[C@@H](CCc2nc3cc(C(C)(C)C)ccc3[nH]2)C1 [pinometostat]
Outline: as §1

[9] = compound: CC1=C(C(CC(=O)N1)C2=CC=C(C=C2)C(F)(F)F)C(=O)NC3=C(C=C4C(=C3)C=NN4)F
Outline: as §1

[10] = compound: CC1=C(C2=C(C=C1)C(=O)C3=CC=CC=C3N2CCCN)C
Outline: as §1

[11] = compound: CC1=C(C=C(C=C1)NC(=O)C2=CC(=CC=C2)C(C)(C)C#N)NC3=CC4=C(C=C3)N=CN(C4=O)C
Outline: as §1

[12] = compound: CC1=C(C=C(C=C1)NC(=O)C2=CC(=CC=C2)N(C)C)NC(=O)C3=CC=C(C=C3)O
Outline: as §1

[13] = compound: CC1=CC=C(C=C1)SC2=C3C=C(SC3=CN=C2)C(=O)N
Outline: as §1

[14] = compound: CC1=NC(=CC=C1)C2=C(N=C(N2)C(C)(C)C)C3=CC4=NC=CN=C4C=C3
Outline: as §1

[15] = compound: CCCCN(Cc1ccc(C(=O)NO)cc1)C(=O)Nc1ccccc1 [Nexturastat A]
Outline: as §1

[16] = compound: CCCS(=O)(=O)Nc1ccc(F)c(C(=O)c2c[nH]c3ncc(-c4ccc(Cl)cc4)cc23)c1F [vemurafenib]
Outline: as §1

[17] = compound: CCCS(=O)(=O)Nc1ccc(F)c(C(=O)c2c[nH]c3ncc(Cl)cc23)c1F
Outline: as §1

[18] = compound: CCCc1cc(C)[nH]c(=O)c1CNC(=O)c1cc(-c2ccnc(N3CCN(C)CC3)c2)cc2c1cnn2C(C)C
Outline: as §1

[19] = compound: CCN(CC)Cc1ccc2cc(COC(=O)Nc3ccc(C(=O)NO)cc3)ccc2c1 [givinostat]
Outline: as §1

[20] = compound: CCN(CCCOc1ccc2c(Nc3cc(CC(=O)Nc4cccc(F)c4)[nH]n3)ncnc2c1)CCOP(=O)(O)O [barasertib]
Outline: as §1

Measured: log2 fold change

SCCPDH (UniProt Q8NBX0)
Sequence of UniProt Q8NBX0 (Q8NBX0 whole entry, looked up): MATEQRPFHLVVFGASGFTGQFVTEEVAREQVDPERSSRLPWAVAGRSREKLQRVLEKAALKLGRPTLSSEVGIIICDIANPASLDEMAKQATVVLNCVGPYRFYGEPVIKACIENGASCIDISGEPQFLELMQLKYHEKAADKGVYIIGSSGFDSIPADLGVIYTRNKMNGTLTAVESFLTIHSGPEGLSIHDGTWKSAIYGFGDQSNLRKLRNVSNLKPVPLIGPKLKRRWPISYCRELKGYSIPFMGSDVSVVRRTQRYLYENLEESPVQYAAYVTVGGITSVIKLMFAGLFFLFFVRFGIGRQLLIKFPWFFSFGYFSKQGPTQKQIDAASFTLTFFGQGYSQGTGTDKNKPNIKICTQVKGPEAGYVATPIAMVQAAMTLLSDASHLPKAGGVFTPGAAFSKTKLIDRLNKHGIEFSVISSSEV
inactive: [1] -0.005 | [2] 0.061 | [3] 0.031 | [4] 0.059 | [5] 0.156 | [6] 0.038 | [7] -0.032 | [8] -0.073 | [9] -0.031 | [10] 0.023 | [11] 0.147 | [12] -0.092 | [13] 0.074 | [14] 0.037 | [15] -0.232 | [16] -0.016 | [17] -0.123 | [18] 0.016 | [19] 0.183 | [20] 0.046

SCAF8 isoform 2 (UniProt Q9UPN6)
inactive: [1] 0.035 | [2] -0.057 | [3] -0.145 | [4] -0.054 | [5] -0.169 | [7] 0.23 | [8] 0.065 | [9] -0.05 | [10] 0.138 | [11] 0.048 | [12] 0.002 | [13] -0.03 | [14] 0.076 | [15] 0 | [16] -0.001 | [17] 0.004 | [18] -0.013 | [19] 0.038 | [20] 0.067
active: [6] -0.417

RTF2 (UniProt Q9BY42)
Sequence of UniProt Q9BY42 (Q9BY42 whole entry, looked up): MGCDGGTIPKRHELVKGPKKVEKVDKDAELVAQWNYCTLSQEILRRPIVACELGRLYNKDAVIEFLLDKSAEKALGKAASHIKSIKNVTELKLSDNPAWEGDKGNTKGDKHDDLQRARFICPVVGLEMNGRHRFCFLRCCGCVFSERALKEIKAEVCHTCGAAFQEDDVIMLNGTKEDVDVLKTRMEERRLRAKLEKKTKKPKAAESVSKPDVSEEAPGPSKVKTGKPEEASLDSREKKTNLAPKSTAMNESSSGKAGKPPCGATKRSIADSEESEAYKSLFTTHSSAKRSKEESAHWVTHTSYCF
inactive: [1] 0 | [2] -0.096 | [3] -0.017 | [4] -0.022 | [5] 0.032 | [6] 0.164 | [7] 0.098 | [8] -0.059 | [9] -0.025 | [10] -0.054 | [11] 0 | [12] -0.028 | [13] 0.019 | [14] 0.04 | [15] 0.004 | [16] 0.129 | [17] 0.044 | [18] -0.019 | [19] 0.017 | [20] 0.072

RCOR3 isoform 3 (UniProt Q9P2K3)
inactive: [1] 0.009 | [2] -0.053 | [3] -0.188 | [4] 0.017 | [6] -0.048 | [7] 0.062 | [8] -0.038 | [9] 0.011 | [10] -0.035 | [11] -0.12 | [12] -0.046 | [13] 0.051 | [14] 0.012 | [16] 0.025 | [17] 0.031 | [18] -0.022 | [19] 0.075 | [20] 0.098

RAB5C isoform 2 (UniProt P51148)
inactive: [1] 0.015 | [2] 0.017 | [3] 0.039 | [4] 0.027 | [5] -0.012 | [6] 0.064 | [7] -0.042 | [8] -0.028 | [9] 0.028 | [10] -0.032 | [11] 0.069 | [12] -0.02 | [13] 0.02 | [14] 0.01 | [15] -0.029 | [16] 0.015 | [17] 0.008 | [18] -0.017 | [19] 0.006 | [20] -0.031

RAD50, A0A494C0Y7
inactive: [1] 0.015 | [2] 0.072 | [3] -0.037 | [4] -0.085 | [7] 0.196 | [8] 0.015 | [10] 0.051 | [11] -0.005 | [12] -0.03 | [13] -0.063 | [14] -0.041 | [16] 0.045 | [17] 0 | [18] -0.244 | [20] -0.171

RBM48 isoform 2 (UniProt Q5RL73)
Sequence of UniProt Q5RL73 (Q5RL73 whole entry, looked up): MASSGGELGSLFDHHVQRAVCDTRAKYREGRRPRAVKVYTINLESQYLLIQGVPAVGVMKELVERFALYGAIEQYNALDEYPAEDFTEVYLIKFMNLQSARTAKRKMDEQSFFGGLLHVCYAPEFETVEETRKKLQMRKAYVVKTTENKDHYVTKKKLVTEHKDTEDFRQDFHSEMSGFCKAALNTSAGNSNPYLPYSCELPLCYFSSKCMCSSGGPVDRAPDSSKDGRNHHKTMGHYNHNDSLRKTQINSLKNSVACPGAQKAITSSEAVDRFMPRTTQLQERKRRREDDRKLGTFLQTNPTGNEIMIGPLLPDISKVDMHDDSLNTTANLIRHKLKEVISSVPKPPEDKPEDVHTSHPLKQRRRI
active: [11] -0.708
inactive: [1] 0.15 | [2] 0.051 | [3] -0.018 | [4] 0.004 | [5] 0.004 | [6] 0.156 | [7] -0.301 | [8] 0.068 | [9] -0.099 | [10] -0.151 | [12] -0.13 | [13] -0.009 | [14] -0.007 | [15] 0.04 | [17] -0.011 | [19] -0.03 | [20] -0.069

SCG3 (UniProt Q8WXD2)
Sequence of UniProt Q8WXD2 (Q8WXD2 whole entry, looked up): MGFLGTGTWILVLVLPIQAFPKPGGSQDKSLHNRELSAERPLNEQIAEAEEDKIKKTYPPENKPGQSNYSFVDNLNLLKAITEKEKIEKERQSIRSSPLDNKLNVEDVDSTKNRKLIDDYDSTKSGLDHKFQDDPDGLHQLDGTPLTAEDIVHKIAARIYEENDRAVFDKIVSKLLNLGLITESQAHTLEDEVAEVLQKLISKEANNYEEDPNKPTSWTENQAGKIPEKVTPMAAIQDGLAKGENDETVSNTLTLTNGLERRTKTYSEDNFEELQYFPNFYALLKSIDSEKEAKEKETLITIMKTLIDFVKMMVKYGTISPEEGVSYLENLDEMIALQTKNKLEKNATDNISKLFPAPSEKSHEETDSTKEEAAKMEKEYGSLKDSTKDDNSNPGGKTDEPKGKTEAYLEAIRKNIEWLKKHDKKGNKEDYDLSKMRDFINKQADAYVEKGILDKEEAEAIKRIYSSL
inactive: [1] -0.003 | [2] 0.035 | [3] -0.107 | [4] 0.061 | [5] 0.039 | [6] 0.203 | [7] 0.038 | [8] -0.139 | [9] 0.05 | [10] -0.359 | [11] 0.134 | [12] -0.105 | [13] -0.011 | [14] -0.05 | [15] -0.071 | [16] 0.027 | [17] -0.041 | [18] 0.11 | [19] -0.043 | [20] 0.013

SERPINA7 (UniProt P05543)
Sequence of UniProt P05543 (P05543 whole entry, looked up): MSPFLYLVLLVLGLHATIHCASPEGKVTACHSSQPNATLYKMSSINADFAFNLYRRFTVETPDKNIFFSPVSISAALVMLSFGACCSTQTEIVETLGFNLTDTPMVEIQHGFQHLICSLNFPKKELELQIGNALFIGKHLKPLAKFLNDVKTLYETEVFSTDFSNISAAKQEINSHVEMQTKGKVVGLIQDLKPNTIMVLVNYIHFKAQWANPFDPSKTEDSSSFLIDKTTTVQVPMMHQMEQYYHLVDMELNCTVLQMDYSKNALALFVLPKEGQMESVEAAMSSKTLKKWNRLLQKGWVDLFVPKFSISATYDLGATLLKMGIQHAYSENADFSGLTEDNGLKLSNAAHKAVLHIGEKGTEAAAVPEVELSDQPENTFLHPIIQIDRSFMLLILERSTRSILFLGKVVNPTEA
inactive: [1] 0.095 | [2] 0.229 | [3] 0.227 | [4] -0.062 | [5] 0.314 | [6] 0.066 | [7] 0.043 | [8] 0 | [9] 0.077 | [10] -0.245 | [11] -0.121 | [12] 0.496 | [13] 0.067 | [14] -0.021 | [15] 0.086 | [16] -0.06 | [17] -0.271 | [18] -0.349 | [19] -0.043 | [20] -0.127

RECQL (UniProt P46063)
Sequence of UniProt P46063 (P46063 whole entry, looked up): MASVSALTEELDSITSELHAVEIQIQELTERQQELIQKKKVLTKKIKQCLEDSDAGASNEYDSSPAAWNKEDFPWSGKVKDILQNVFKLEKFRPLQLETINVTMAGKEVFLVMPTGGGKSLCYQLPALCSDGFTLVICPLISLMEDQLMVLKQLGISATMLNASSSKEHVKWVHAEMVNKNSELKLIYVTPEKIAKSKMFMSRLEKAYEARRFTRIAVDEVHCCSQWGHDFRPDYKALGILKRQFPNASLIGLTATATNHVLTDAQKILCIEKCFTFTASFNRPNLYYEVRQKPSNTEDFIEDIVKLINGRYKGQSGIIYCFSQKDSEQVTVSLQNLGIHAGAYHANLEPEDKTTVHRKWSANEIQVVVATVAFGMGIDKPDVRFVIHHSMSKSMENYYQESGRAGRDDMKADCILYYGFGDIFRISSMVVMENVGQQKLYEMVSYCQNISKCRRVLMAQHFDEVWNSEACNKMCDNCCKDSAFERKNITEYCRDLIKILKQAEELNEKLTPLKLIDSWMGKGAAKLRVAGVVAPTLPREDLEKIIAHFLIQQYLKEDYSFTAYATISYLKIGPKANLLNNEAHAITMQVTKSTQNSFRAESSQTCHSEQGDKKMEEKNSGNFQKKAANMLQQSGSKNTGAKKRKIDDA
active: [10] 0.266
inactive: [1] 0.013 | [2] 0.002 | [3] -0.023 | [4] -0.024 | [5] -0.039 | [6] -0.033 | [7] -0.02 | [8] -0.013 | [9] -0.031 | [11] 0.028 | [12] -0.012 | [13] 0.011 | [14] 0.039 | [15] -0.002 | [16] -0.009 | [17] 0.063 | [18] -0.007 | [19] 0.038 | [20] -0.002

RABGAP1L isoform 5 (UniProt Q5R372)
inactive: [1] 0.04 | [2] -0.031 | [3] -0.025 | [5] -0.057 | [6] -0.125 | [8] -0.17 | [9] -0.297 | [10] -0.271 | [11] -0.106 | [13] -0.047 | [14] -0.055 | [15] -0.009 | [17] -0.016 | [18] -0.197 | [19] -0.013 | [20] 0

RNF187 (UniProt Q5TA31)
Sequence of UniProt Q5TA31 (Q5TA31 whole entry, looked up): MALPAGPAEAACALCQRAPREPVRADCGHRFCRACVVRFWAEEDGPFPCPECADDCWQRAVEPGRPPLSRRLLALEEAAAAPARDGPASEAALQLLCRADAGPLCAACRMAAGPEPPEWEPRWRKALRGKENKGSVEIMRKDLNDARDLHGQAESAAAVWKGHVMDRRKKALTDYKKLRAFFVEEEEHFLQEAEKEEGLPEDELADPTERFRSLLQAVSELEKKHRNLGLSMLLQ
active: [7] 0.424
inactive: [1] 0.059 | [2] 0.045 | [3] -0.124 | [4] 0.039 | [5] 0.024 | [6] 0.077 | [8] -0.075 | [9] 0.046 | [10] -0.226 | [11] -0.074 | [12] -0.102 | [13] 0.048 | [14] -0.005 | [15] 0.085 | [16] -0.106 | [17] 0.039 | [18] 0 | [19] 0.036 | [20] 0.041

RPS14 (UniProt P62263)
inactive: [1] -0.178 | [2] 0.03 | [3] 0.079 | [4] 0.135 | [5] -0.014 | [6] -0.016 | [7] 0.003 | [8] -0.013 | [9] 0.035 | [11] 0.03 | [12] 0 | [13] -0.041 | [14] -0.004 | [15] 0.102 | [16] -0.066 | [17] -0.038 | [18] 0.046 | [19] 0.023 | [20] -0.04
active: [10] -0.586

RNF2 (UniProt Q99496)
Sequence of UniProt Q99496 (Q99496 whole entry, looked up): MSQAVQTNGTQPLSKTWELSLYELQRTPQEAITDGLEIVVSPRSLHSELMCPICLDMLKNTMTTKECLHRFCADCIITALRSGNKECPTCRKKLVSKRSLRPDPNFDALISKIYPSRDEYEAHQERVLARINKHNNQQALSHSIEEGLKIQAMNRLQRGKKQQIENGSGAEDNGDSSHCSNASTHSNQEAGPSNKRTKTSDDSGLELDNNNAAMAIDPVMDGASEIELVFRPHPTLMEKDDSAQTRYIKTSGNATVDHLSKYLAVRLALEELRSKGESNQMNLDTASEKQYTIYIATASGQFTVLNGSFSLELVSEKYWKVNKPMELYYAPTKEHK
inactive: [1] -0.024 | [2] 0.086 | [3] 0.001 | [5] -0.065 | [6] 0.091 | [8] 0.066 | [9] 0.04 | [10] -0.058 | [11] 0.155 | [13] 0.051 | [14] 0.022 | [15] 0.024 | [16] -0.066 | [17] 0.061 | [18] 0.07 | [19] -0.04 | [20] -0.002

SLC1A5 (UniProt Q15758)
Sequence of UniProt Q15758 (Q15758 whole entry, looked up): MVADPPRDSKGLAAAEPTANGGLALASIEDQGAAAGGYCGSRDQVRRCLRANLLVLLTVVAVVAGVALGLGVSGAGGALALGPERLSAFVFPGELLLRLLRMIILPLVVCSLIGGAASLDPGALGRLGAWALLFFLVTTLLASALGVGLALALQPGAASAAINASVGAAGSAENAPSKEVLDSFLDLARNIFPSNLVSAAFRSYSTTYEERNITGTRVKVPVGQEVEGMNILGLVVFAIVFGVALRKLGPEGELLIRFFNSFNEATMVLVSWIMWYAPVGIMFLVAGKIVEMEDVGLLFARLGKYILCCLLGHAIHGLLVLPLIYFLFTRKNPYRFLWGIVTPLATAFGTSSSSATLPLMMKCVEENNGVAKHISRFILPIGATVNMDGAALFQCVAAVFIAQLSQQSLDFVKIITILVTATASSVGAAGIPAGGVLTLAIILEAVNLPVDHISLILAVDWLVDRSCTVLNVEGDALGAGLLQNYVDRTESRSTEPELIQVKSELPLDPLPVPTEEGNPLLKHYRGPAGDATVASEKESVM
inactive: [1] 0.035 | [2] 0.028 | [3] 0.013 | [4] 0.046 | [5] -0.002 | [6] 0.23 | [7] -0.052 | [8] -0.034 | [9] -0.012 | [10] -0.014 | [11] 0.007 | [12] 0.002 | [13] 0.019 | [14] -0.01 | [15] -0.053 | [16] -0.006 | [17] 0.012 | [18] -0.01 | [19] -0.022 | [20] -0.04

SDHAF4 (UniProt Q5VUM1)
Sequence of UniProt Q5VUM1 (Q5VUM1 whole entry, looked up): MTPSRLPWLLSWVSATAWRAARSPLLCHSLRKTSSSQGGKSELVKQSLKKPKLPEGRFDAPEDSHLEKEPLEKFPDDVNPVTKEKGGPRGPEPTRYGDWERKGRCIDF
active: [19] 0.368
inactive: [1] -0.071 | [2] 0.01 | [3] -0.055 | [5] 0.081 | [6] 0.149 | [8] -0.082 | [9] -0.101 | [10] 0.021 | [11] -0.066 | [13] 0.053 | [14] 0.022 | [15] -0.039 | [17] -0.065 | [18] -0.035 | [20] -0.018

SCO2 (UniProt O43819)
Sequence of UniProt O43819 (O43819 whole entry, looked up): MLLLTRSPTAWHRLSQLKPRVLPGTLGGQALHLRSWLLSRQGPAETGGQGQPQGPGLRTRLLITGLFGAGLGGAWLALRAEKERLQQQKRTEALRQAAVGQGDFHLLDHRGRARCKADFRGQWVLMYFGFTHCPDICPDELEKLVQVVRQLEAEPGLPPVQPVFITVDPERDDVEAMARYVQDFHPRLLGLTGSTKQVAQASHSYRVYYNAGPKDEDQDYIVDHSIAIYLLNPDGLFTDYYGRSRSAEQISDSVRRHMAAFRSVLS
active: [11] -0.487
inactive: [1] 0.02 | [2] 0.014 | [3] -0.06 | [4] 0.142 | [5] -0.154 | [6] -0.071 | [7] 0.024 | [8] 0.054 | [10] 0.07 | [12] -0.079 | [13] 0.029 | [14] -0.003 | [15] 0.269 | [16] 0.05 | [17] 0.029 | [18] 0.059 | [19] 0.03 | [20] 0.153
